The values below come from ChEMBL document CHEMBL3988442, “University of Dundee, Small-Polar-MMV Screening Library” (2021).

What all share (design): scale not given: direction of the effect not stated beside the values
For assay [1], the target named is Protein translocase subunit SecA (Escherichia coli (strain K12)) (UniProt P10408). The assay can be described thus: Assay to Identify E. coli SecA ATPase Inhibitors. The assay is classed as functional. As to conditions: 30 µM.
Assay [2] addresses T1, Ubiquitin-activating enzyme e1, putative (Leishmania donovani (strain BPK282A1)) (UniProt E9BSI1).
T1 sequence (whole entry): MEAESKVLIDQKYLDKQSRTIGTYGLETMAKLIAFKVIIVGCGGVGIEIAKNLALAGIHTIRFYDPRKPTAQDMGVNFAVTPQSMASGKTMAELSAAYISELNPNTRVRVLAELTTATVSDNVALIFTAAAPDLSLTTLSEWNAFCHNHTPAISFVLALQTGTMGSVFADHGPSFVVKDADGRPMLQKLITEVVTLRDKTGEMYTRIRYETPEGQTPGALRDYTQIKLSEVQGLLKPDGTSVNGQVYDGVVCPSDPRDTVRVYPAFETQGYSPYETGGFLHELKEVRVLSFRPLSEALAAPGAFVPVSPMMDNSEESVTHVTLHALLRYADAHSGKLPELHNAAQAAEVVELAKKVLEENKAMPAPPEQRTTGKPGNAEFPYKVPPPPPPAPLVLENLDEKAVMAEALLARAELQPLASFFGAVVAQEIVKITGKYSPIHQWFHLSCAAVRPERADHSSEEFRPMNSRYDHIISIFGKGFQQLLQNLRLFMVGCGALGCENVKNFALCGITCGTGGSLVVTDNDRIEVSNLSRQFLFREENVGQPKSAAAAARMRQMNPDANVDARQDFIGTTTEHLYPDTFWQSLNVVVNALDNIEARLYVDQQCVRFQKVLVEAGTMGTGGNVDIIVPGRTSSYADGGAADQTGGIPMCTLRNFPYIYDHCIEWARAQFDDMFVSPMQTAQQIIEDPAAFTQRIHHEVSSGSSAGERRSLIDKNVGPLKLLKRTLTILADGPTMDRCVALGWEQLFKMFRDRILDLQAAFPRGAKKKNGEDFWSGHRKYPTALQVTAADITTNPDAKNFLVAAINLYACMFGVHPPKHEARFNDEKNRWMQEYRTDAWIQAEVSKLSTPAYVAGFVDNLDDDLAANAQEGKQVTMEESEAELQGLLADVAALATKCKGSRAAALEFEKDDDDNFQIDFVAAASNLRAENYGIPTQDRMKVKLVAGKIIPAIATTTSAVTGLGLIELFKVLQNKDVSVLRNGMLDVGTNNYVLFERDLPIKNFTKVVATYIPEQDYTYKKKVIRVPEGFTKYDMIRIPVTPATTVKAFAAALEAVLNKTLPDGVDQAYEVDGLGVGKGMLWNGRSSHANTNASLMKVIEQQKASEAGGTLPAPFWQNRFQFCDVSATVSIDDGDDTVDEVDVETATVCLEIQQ
Nature of the assay: Leishmania donovani Ubiquitin Activating Enzyme (LdE1). The assay is classed as functional. As to conditions: 30 µM.

For assay [3], the target named is AMP-activated protein kinase, AMPK (Homo sapiens) (UniProt P54646+O43741+P54619+Q9UGJ0+Q9Y478+Q13131+Q9UGI9). The assay can be described thus: AMP-dependent Kinase enzyme assay. An in vitro enzyme assay that detects ADP turnover that is directly proportional to AMPK activity. This uses naive AMPK that is activated during the assay with MK-8722. Type of assay: functional. As to conditions: 30 µM.

For assay [4], the target named is Sialic acid-binding Ig-like lectin 9 (Homo sapiens) (UniProt Q9Y336). The assay can be described thus: Hs-Siglec9 ALPHAscreen SOP 20170721. As to conditions: 10 µM. (In general: Alpha assays give light when donor and acceptor beads are brought close together.)
Sequence of Sialic acid-binding Ig-like lectin 9 (Homo sapiens) (Q9Y336 whole entry): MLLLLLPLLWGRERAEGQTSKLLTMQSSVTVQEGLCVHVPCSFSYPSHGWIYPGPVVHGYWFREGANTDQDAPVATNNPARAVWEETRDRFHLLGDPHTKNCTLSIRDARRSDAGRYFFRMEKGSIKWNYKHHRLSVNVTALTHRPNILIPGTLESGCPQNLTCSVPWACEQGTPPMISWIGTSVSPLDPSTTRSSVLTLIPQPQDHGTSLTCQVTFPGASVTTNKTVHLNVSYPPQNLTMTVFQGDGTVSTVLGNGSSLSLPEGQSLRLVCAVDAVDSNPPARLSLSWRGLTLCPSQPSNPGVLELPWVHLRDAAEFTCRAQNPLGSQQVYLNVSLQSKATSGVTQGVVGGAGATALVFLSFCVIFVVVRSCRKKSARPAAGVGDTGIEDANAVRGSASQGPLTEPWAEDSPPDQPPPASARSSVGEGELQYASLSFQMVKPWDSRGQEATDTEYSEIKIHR
A further assay deals with Trypanosoma cruzi. The assay can be described thus: Trypanosoma cruzi phosphomannomutase and mannose-1-phosphate guanylyltransferase assay. The following applies: 10 µM. Type of assay: functional.
Assay [5] addresses T2, Arginase-2, mitochondrial (Homo sapiens) (UniProt P78540).
T2 sequence (whole entry): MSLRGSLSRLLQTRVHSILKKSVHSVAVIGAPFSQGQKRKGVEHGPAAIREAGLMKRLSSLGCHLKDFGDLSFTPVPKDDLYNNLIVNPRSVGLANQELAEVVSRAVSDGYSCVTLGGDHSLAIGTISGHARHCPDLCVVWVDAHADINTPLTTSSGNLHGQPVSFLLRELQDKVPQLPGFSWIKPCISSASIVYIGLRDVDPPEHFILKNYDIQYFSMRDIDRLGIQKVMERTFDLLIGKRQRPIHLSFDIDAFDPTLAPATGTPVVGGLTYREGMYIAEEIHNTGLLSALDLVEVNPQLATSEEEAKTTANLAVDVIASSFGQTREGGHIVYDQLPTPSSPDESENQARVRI
The assay can be described thus: in vitro enzyme assay to detect the production of urea directly proportional to the activity of Arginase II. Note: in the data most compounds retested in dose-response had high values. The assay is classed as functional. As to conditions: 33.3 µM.

For assay [6], the target named is T3, Proteasome subunit beta (Trypanosoma cruzi) (UniProt O96673).
T3 sequence (whole entry): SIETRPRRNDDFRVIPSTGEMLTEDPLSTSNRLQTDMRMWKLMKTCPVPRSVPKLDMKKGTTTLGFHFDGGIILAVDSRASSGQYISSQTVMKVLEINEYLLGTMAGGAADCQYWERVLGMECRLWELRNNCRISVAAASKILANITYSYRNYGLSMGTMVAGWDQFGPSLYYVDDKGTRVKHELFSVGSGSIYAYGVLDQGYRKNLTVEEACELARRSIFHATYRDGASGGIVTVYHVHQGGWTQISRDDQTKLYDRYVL
The assay can be described thus: Trypanosoma cruzi proteasome chymotrypsin-like activity (TcProtChymo) assay. Note: in the data most compounds retested in dose-response had high values. Type of assay: functional. The following applies: 9.37 µM.

A further assay is filed under the species Homo sapiens. Nature of the assay: To identify inhibition of the IFN signalling (Jak-Stat) pathway via expression of an eGFP reporter gene under the control of an IFN-stimulated response element (ISRE) containing MxA promoter. The following applies: 30 µM. The assay is classed as functional. In general terms: In a reporter assay the amount or activity of a reporter protein is the signal.

The target of assay [7] is T4, Tyrosyl-tRNA synthetase, putative (Trypanosoma cruzi (strain CL Brener)) (UniProt Q4DSP6).
T4 sequence (whole entry): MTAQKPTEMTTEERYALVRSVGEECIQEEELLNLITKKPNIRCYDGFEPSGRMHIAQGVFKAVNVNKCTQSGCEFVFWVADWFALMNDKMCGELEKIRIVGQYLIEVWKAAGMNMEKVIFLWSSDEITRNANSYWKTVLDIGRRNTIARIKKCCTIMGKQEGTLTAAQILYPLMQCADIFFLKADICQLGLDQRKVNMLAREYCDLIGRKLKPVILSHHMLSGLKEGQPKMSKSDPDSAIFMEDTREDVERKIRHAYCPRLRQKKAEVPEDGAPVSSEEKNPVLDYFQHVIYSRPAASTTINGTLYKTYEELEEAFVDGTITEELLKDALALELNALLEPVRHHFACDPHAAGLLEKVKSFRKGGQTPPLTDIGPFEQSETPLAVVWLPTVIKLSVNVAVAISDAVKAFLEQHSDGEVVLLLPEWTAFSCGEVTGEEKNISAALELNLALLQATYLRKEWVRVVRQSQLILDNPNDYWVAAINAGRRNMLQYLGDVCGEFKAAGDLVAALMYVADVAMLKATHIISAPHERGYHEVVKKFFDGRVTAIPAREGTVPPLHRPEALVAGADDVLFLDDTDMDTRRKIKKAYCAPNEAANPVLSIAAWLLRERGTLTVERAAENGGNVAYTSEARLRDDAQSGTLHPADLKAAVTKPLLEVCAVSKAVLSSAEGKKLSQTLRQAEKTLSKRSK
Nature of the assay: Trypanosoma cruzi tyrosyl tRNA synthetase (TcYRS) _High Tyrosine SOP. Note: in the data most compounds retested in dose-response had high values. As to conditions: 30 µM. Type of assay: functional.

Assay [8] addresses T4, Tyrosyl-tRNA synthetase, putative (Trypanosoma cruzi (strain CL Brener)). The assay can be described thus: Trypanosoma cruzi tyrosyl tRNA synthetase (TcYRS) SOP. The following applies: 30 µM. Type of assay: functional.
The target in assay [9] is Chromo domain-containing protein 1 (Saccharomyces cerevisiae (strain ATCC 204508 / S288c) (Baker's yeast)) (UniProt P32657). The assay can be described thus: ScCHD-1 Enzyme Inhibition Assay. Note: in the data most compounds retested in dose-response had high values. Type of assay: functional. As to conditions: 30 µM.
Sequence of Chromo domain-containing protein 1 (Saccharomyces cerevisiae (strain ATCC 204508 / S288c) (Baker's yeast)) (P32657 whole entry, the tested form may be a part): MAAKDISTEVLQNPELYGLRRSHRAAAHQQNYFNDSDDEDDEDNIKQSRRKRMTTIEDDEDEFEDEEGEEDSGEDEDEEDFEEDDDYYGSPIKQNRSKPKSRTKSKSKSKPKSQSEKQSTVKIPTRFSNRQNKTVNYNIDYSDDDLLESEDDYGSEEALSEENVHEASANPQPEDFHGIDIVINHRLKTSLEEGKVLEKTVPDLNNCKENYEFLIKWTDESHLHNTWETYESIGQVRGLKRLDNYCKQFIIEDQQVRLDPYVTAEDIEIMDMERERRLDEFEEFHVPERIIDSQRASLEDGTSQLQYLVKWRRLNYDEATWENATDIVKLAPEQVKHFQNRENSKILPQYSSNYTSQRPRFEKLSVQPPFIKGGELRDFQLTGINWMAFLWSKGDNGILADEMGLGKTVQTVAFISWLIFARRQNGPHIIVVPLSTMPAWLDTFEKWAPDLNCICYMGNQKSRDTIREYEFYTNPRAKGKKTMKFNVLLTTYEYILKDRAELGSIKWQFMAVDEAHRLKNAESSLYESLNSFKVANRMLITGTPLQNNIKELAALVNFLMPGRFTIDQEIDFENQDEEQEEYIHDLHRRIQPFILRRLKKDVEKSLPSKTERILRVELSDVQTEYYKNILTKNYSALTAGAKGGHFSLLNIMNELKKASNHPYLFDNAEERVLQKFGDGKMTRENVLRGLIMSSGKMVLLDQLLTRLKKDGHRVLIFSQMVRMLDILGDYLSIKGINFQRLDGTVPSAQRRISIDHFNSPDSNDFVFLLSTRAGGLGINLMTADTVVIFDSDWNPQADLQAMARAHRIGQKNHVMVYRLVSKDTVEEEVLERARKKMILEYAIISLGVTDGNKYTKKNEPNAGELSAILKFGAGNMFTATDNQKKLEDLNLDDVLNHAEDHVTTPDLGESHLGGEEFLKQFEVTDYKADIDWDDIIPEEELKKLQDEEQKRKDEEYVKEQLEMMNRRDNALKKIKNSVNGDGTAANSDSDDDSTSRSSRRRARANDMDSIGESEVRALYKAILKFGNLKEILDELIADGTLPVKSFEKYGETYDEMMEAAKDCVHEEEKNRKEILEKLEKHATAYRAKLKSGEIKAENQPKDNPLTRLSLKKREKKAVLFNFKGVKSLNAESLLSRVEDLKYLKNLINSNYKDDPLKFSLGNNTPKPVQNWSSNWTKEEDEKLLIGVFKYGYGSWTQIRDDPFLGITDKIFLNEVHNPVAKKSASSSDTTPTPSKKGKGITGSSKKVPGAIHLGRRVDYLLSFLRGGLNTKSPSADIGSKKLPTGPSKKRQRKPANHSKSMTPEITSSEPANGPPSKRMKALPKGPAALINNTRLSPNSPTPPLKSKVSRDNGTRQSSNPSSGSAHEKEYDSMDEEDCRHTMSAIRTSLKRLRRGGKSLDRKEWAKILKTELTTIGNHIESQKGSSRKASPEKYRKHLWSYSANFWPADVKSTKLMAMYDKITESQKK

For some of these results: Entries with a potency or affinity are not part of this list.

Sequence of Protein translocase subunit SecA (Escherichia coli (strain K12)) (P10408 whole entry): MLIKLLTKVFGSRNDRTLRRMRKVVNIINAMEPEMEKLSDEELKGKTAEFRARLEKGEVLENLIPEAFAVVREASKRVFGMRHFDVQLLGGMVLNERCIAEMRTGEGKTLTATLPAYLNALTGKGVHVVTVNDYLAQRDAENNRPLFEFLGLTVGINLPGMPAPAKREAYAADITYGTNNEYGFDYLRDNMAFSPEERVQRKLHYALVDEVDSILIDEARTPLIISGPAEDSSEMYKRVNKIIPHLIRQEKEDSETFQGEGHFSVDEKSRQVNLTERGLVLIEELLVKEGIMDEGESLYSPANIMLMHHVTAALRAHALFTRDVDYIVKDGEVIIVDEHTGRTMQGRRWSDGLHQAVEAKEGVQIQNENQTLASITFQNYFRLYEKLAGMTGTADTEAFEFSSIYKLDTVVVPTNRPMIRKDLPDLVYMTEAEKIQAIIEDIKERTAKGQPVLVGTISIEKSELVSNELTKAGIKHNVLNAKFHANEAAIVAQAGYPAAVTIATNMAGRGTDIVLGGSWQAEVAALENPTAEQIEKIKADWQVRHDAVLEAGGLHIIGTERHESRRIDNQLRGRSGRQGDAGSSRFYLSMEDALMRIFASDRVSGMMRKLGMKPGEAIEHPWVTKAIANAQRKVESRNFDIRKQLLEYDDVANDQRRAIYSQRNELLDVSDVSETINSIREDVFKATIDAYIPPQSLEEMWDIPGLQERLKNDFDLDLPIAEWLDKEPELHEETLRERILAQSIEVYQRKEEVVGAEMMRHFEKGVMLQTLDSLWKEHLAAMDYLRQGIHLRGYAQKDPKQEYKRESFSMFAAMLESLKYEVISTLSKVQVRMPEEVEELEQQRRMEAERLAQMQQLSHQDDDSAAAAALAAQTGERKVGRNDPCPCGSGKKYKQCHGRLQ

Regarding `CCN1CCN(C(=O)CCc2c(C)noc2Cl)CC1`, the Percent Effect in assay [1] was -4.13%; in assay [2] it was 10.5%; in assay [3], -2.91%; in assay [4], -3.24%; in the assay on Trypanosoma cruzi, -9.24%; in assay [5], 4.32%. Besides, the Percent Effect in assay [6] is 5.16%; in the assay listed under Homo sapiens it was -6.25%; in assay [7], 3.45%; in assay [8] it was 6.17%; in [9], -1.51%.
As to `CNC(=O)c1cc2c(nc1N(C)C)CCN(S(=O)(=O)CC(C)C)CC2`, the Percent Effect in assay [1] was -2.25%; in assay [2] it was 5.2%; in [3], 7.84%; in assay [4], 6.98%; with Trypanosoma cruzi, -2.27%; in [5], -5.81%. In addition, the Percent Effect in assay [6] was 3.83%; in the assay filed under Homo sapiens, -12.4%; in [7], -9.52%; in assay [8], 1.28%; in assay [9] it was -2.31%.
Take `c1ccc(NCc2cn3c(n2)CN(Cc2cccnc2)CC3)nc1`: the Percent Effect was -5.07% in assay [1]; 13.5% in assay [2]; 2.94% in assay [3]; -3.31% in assay [4]; -2.83% in the assay on Trypanosoma cruzi; 4.78% in [5]. In addition, the Percent Effect in assay [6] was 23.6%; in the assay listed under Homo sapiens, 4.12%; in assay [7], -1.08%; in [8] it was 10.3%; in assay [9] it was 0.00712%.
With `c1ccc(Cn2cccn2)c(CNCC2CNc3ccnn3C2)c1` (stereo unspecified), the Percent Effect in assay [1] is -5.51%; in assay [2] it was 10.4%; in assay [3] it was -9.17%; in assay [4], 10.9%; in the assay with Trypanosoma cruzi it was 13.5%; in assay [5], -4.63%. The Percent Effect in [6] is 13.3%; in the assay filed under Homo sapiens, 3.57%; in assay [7], 16.5%; in [8], 21.9%; in assay [9] it was -11%.
Regarding `N#Cc1ccc(CN2CCN(C(=O)c3cc(C4CC4)[nH]n3)CC2)cc1`, the Percent Effect is -4.3% in [1]; 21.6% in [2]; -5.26% in [3]; 14.7% in assay [4]; 4.74% with Trypanosoma cruzi; -3.51% in assay [5]. In addition, the Percent Effect in assay [6] was 5.21%; in the assay filed under Homo sapiens it was 23.8%; in [7], 7.92%; in assay [8], 18.3%; in assay [9] it was -4.6%.
Consider `CC(=O)NCCNC(=O)CN1CCN(Cc2nccn2C)C(C)C1` (stereo unspecified), for which the Percent Effect is -6.92% in assay [1]; 0% in [2]; -3.67% in assay [3]; 14% in assay [4]; -0.836% in the assay with Trypanosoma cruzi; 0.185% in assay [5]. Further, the Percent Effect in assay [6] is -2.87%; in the assay filed under Homo sapiens, 0.801%; in [7], 7.92%; in assay [8], 6.1%; in [9], 10%.
On to `COc1ccc2cc(C(=O)N3CCCCC3CC(N)=O)[nH]c2c1` (stereo unspecified), for which the Percent Effect in [1] is -4.78%; in assay [2] it was 15.6%; in assay [3], 7.25%; in [4], 13.8%; with Trypanosoma cruzi it was -0.187%; in assay [5], -3.56%. For the same compound, the Percent Effect in assay [6] is 5.57%; in the assay listed under Homo sapiens, -10.4%; in assay [7], 5.83%; in [8], 12.2%; in assay [9], -4.84%.
Regarding `CSCC(CCO)NC(=O)Nc1cccc(Br)c1` (stereo unspecified), the Percent Effect in assay [1] is -3.42%; in assay [2], 2.74%; in assay [3], 8.84%; in assay [4], -3.56%; in the assay with Trypanosoma cruzi it was -3.53%; in assay [5] it was 3.18%. The Percent Effect in assay [6] is 17.2%; in the assay listed under Homo sapiens it was 6.61%; in [7], 0%; in [8] it was 2.5%; in [9], -2.08%.
As for `CCOC(=O)CNC(=O)N1CCN(c2ncccn2)CC1`, the Percent Effect in assay [1] was -2.75%; in [2], 7.79%; in assay [3] it was -0.383%; in assay [4], 6.61%; in the assay on Trypanosoma cruzi, 4.03%; in [5] it was -13.8%. For the same compound, the Percent Effect was 9.65% in [6]; 14.3% in the assay filed under Homo sapiens; 5.38% in assay [7]; 13.6% in assay [8]; -4.38% in assay [9].
`COCCC(=O)N1CCN(CCN(C)C)c2ncccc2C1`: the Percent Effect in [1] was -3.66%; in assay [2] it was 5.2%; in assay [3] it was 4.52%; in assay [4], 2.96%; in the assay with Trypanosoma cruzi, -0.492%; in assay [5], -2.76%. Besides, the Percent Effect in assay [6] is 9.48%; in the assay listed under Homo sapiens it was 0.361%; in assay [7] it was 4.3%; in [8], 8.64%; in [9] it was -1.22%.
As for `CC(C)c1nn(C)c(N2CCOCC2)c1CNC(C)c1cccs1` (stereo unspecified), the Percent Effect is -3.9% in assay [1]; -13.2% in assay [2]; -6.19% in assay [3]; -4.57% in [4]; -2.71% with Trypanosoma cruzi; -1.08% in assay [5]. Also, the Percent Effect was 1.44% in assay [6]; -28.8% in the assay filed under Homo sapiens; 11.3% in [7]; 18.5% in assay [8]; -4.62% in [9].
